Assay outcomes (PubChem)
Rows were chosen to be rich in hits. Some 19% of all compounds tested hit in one or more screens of this group.
DT40 TDP1 CPT: growth inhibition of DT40 Tdp1-/-;hTDP1 cells with camptothecin (screen for TDP1 inhibitors); chicken DT40 Tdp1-/-;hTDP1 cells + 20 nM CPT, ATP luminescence, 48 h; Potency, µM (series often up to 46.2 µM), usual class: inhibitors; 420,000 tested, 12% active; note: nearly all actives have a fitted effect of over 55% in size
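Chicken DT40 Tdp1-/- cells stably complemented with human TDP1 were seeded at 400 cells/well in medium containing 20 nM camptothecin, exposed to pin-transferred compounds, and grown at 37 °C for at least 48 hr. Viability was read as ATP luminescence.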
ELG1 repair inh: blocks ELG1-dependent DNA repair in HEK293T cells. Potency, µM (highest dose often 46.1 µM), usual class: inhibitors. HEK293T ELG1-luciferase reporter, luminescence, 16 h; DNA damage induced by 5-fluorouridine. 330,000 tested, 2.3% active; note: nearly all actives have a fitted effect of over 55% in size
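HEK293T cells expressing luciferase-tagged ELG1 (2,000/well) received 5-Fluorouridine plus compound or DMSO for 16 hr at 37 °C. Luciferase was read by ONE-Glo luminescence after 30 min at room temperature.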
Giardia kill: kills Giardia lamblia. Giardia lamblia trophozoite viability. activity change, % at 7.66 µM, hits read low. 340,000 tested, 0.15% active. AID 540267; in the data active = activity change below about -80%; inconclusive = between about -30% and that limit;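 note: parasites exposed to compound for two days anaerobically before the ATP read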
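Anaerobic 48 hrs incubation at 37 deg C of 100 trophozoites/well with test compounds; ATPLite 1-Step luminescence, 15-30 min RT, reports cellular ATP as viability.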
TDP1 block: TDP1 (human) enzyme inhibition. Q9NUW8. recombinant TDP1, AlphaScreen DNA substrate cleavage. Potency, µM (doses to about 130 µM), usual class: inhibitors. 350,000 tested, 0.28% active; note: nearly all actives have a fitted effect of over 40% in size
Target sequence (Q9NUW8 whole entry, looked up): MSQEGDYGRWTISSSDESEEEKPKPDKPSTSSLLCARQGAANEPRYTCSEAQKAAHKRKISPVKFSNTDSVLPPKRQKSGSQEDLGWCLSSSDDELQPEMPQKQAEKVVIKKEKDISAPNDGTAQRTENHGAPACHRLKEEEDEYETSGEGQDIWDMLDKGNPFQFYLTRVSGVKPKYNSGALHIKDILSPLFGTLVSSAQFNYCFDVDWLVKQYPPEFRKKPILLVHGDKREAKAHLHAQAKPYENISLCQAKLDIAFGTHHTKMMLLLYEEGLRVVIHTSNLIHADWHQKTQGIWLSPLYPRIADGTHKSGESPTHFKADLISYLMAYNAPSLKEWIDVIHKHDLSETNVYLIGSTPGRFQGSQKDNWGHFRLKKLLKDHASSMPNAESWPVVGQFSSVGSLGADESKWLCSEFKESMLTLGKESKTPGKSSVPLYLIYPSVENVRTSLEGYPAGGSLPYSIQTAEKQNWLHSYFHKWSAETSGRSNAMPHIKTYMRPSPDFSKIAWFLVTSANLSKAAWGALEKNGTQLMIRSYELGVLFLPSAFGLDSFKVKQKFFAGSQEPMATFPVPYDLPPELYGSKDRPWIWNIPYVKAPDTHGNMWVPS
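Here, a 5' biotin and 3' phosphotyrosine-FITC DNA oligonucleotide reports Tdp1 activity: intact substrate bridges AlphaScreen beads, while cleavage leaves a 3' phosphate and drops signal. All incubations at room temperature.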
TDP1 cell noCPT: qHTS for Inhibitors of human tyrosyl-DNA phosphodiesterase 1 (TDP1): qHTS in cells in absence of CPT; 420,000 tested, 15% active; Potency, µM (titrated, usually from 46.2 µM), hits mostly inhibitors; DT40 Tdp1-/- hTDP1 cells, no CPT, ATP luminescence, 48 h; note: nearly all actives have a fitted effect of over 55% in size
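Readout: luminescence from CellTiter-Glo after 30 min in the dark at RT. Cells: DT40 Tdp1-/- with stable hTDP1, 400/well. Exposure: compounds alone, ≥48 hr, 37 °C.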
IL-1B inflam inh: inflammasome signaling inhibition, IL-1 beta readout; THP-1 LPS/ATP IL-1B secretion, AlphaLISA, 16 h; active compounds read low; 360,000 tested, 4.7% active; activity change, % at 57.5 µM; AID 743279; in the data active = activity change below about -50%; inconclusive = mostly about -30% to -49%
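Secreted IL-1B measured by AlphaLISA bead assay after 16 h compound exposure of THP-1 cells; compounds (final up to 57.5 uM) added 1 h before LPS (250 ng/mL) and ATP (1.25 mM) stimulation; lower signal means less secretion.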
A number is an active result; [ ] = dose if it differs, or a comment. Unless noted, calls come from the whole dose curve; as a rule, active = well fitted curve in the direction sought with a large enough effect; inconclusive = small, poorly fitted or top-dose-only effect, or another doubt; inactive = no such curve, though single readings can be large; an effect the other way counts as inactive or inconclusive.

How did Cc1cnc(NC(=O)Cc2ccc(C)c(C)c2)s1 do in these assays?
DT40 TDP1 CPT: inactive; ELG1 repair inh: inconclusive; Giardia kill: inactive; TDP1 cell noCPT: inconclusive; IL-1B inflam inh: inactive

How did CC(=O)c1cccc(S(=O)(=O)NCCC(=O)O)c1 do in these assays?
DT40 TDP1 CPT: inactive; ELG1 repair inh: inactive; Giardia kill: inactive; TDP1 block: inactive; TDP1 cell noCPT: inactive; IL-1B inflam inh: inactive

How did O=C1c2ccccc2CCC1CNCCc1ccc(O)cc1 (stereo not given) do in these assays?
DT40 TDP1 CPT: inactive; TDP1 block: inactive; TDP1 cell noCPT: 21µM

How did COc1ccc(C(=O)C[n+]2ccc(N(C)C)cc2)cc1 do in these assays?
DT40 TDP1 CPT: inconclusive; ELG1 repair inh: inactive; Giardia kill: inactive; TDP1 block: inactive; TDP1 cell noCPT: 16µM; IL-1B inflam inh: inactive

How did O=C(NC(=S)NNC(=O)c1ccco1)c1ccccc1 do in these assays?
DT40 TDP1 CPT: inconclusive; ELG1 repair inh: inactive; Giardia kill: inactive; TDP1 block: inactive; TDP1 cell noCPT: 16.4µM; IL-1B inflam inh: inactive

How did CC(C)CCNC(=O)c1c[nH]c2ccc(S(=O)(=O)Nc3cccc(C(F)(F)F)c3)cc2c1=O do in these assays?
DT40 TDP1 CPT: inconclusive; TDP1 block: inactive; TDP1 cell noCPT: inconclusive

How did O=C(CSc1nnc(COc2ccc(Br)cc2)o1)N1CCOCC1 do in these assays?
DT40 TDP1 CPT: inactive; ELG1 repair inh: inconclusive; Giardia kill: inactive; TDP1 block: inactive; TDP1 cell noCPT: 18µM; IL-1B inflam inh: inactive

What do the screens show for `COc1ccc(NC(=O)CCNS(=O)(=O)c2cccc3nonc23)cc1`?
DT40 TDP1 CPT: inactive; ELG1 repair inh: inactive; Giardia kill: inactive; TDP1 block: inactive; TDP1 cell noCPT: inactive; IL-1B inflam inh: inactive

How did COc1ccc(C(=O)N2CCCC(c3cc(C(=O)NCc4ccccc4)no3)C2)cc1 (stereo not given) do in these assays?
DT40 TDP1 CPT: inconclusive; TDP1 cell noCPT: inconclusive; IL-1B inflam inh: inactive

Results for O=c1oc2ccccc2cc1-c1nc(-c2ccccc2)no1 ?
DT40 TDP1 CPT: inactive; ELG1 repair inh: inconclusive; Giardia kill: inactive; TDP1 block: inactive; TDP1 cell noCPT: inactive; IL-1B inflam inh: inactive

Results for O=C(N/N=C\c1cc(Cl)ccc1O)c1ccc(S(=O)(=O)N2CCCCC2)cc1 ?
DT40 TDP1 CPT: 0.65µM; ELG1 repair inh: inconclusive; Giardia kill: inactive; TDP1 block: inactive; TDP1 cell noCPT: 0.73µM; IL-1B inflam inh: inactive

Results for CC(=O)C1(C)CC2(CC(C)(C)OC2=O)C(=O)O1 (stereo not given) ?
DT40 TDP1 CPT: inactive[9.04 µM]; TDP1 block: inactive; TDP1 cell noCPT: inactive[9.04 µM]

Results for OC(CN1CCN(Cc2ccc3c(c2)OCO3)CC1)c1c[nH]c2ccccc12 (stereo not given) ?
DT40 TDP1 CPT: 11.6µM; ELG1 repair inh: 13µM; Giardia kill: inactive; TDP1 block: inactive; TDP1 cell noCPT: inconclusive; IL-1B inflam inh: inconclusive

Results for Cc1ccc(C(=O)NNC(=O)c2ccco2)cc1 ?
DT40 TDP1 CPT: inactive; ELG1 repair inh: inconclusive; Giardia kill: inactive; TDP1 block: inactive; TDP1 cell noCPT: inactive; IL-1B inflam inh: inactive

How did COc1ccc(C(=O)N(Cc2nc(-c3ccc(C)cc3)no2)C(C)C)cc1OC do in these assays?
DT40 TDP1 CPT: inactive; ELG1 repair inh: inactive; Giardia kill: inactive; TDP1 block: inactive; TDP1 cell noCPT: inconclusive; IL-1B inflam inh: inactive

How did COc1ccc(OC)c(CCNC(=O)c2ccc3c(c2)c(C)c(C)n3Cc2ccccc2)c1 do in these assays?
DT40 TDP1 CPT: 16µM; TDP1 block: inactive; TDP1 cell noCPT: inconclusive

What do the screens show for `COc1cc(OC)cc(C(=O)Nc2ccc3oc(-c4ccccc4C)nc3c2)c1`?
DT40 TDP1 CPT: inconclusive; TDP1 block: inactive[12.3 µM]; TDP1 cell noCPT: inconclusive

Results for O=C(C[C@@H]1C/C=C\CC[C@@H](Cc2ccc(F)cc2)C(=O)OC[C@@H]2CCCN2C1=O)N[C@H](CO)Cc1ccccc1 ?
DT40 TDP1 CPT: 16µM; ELG1 repair inh: inconclusive; Giardia kill: inactive; TDP1 block: inactive; TDP1 cell noCPT: 18µM; IL-1B inflam inh: inactive

What do the screens show for `COc1ccc(NC(=O)c2cc(C3CCCCN3C(=O)c3ccc(Cl)cc3)on2)c(C)c1` (stereo not given)?
DT40 TDP1 CPT: inconclusive; TDP1 cell noCPT: inconclusive; IL-1B inflam inh: inactive

Results for N=c1c2c(ncn1CCCO)Oc1c(ccc3ccccc13)C2c1ccccc1 (stereo not given) ?
DT40 TDP1 CPT: inconclusive; ELG1 repair inh: inactive; Giardia kill: inactive; TDP1 block: inactive; TDP1 cell noCPT: inconclusive; IL-1B inflam inh: inactive

Results for Cc1cccc(N2CCN(c3nc4ccccc4c(=O)n3-c3ccc(Cl)cc3)CC2)c1C ?
DT40 TDP1 CPT: inactive; TDP1 block: inactive; TDP1 cell noCPT: inconclusive

What do the screens show for `CN1C(=O)/C(=C/c2ccc(OCc3ccccc3F)cc2)N(C)C1=S`?
DT40 TDP1 CPT: inconclusive; ELG1 repair inh: inconclusive; Giardia kill: inactive; TDP1 cell noCPT: inactive; IL-1B inflam inh: inactive

How did CCCCC[C@@H](C)N1C[C@H](COCc2ccccc2)Oc2cc(N3CC[C@@H](O)C3)ccc2S1(=O)=O do in these assays?
DT40 TDP1 CPT: inconclusive; TDP1 cell noCPT: 21µM; IL-1B inflam inh: inactive

What do the screens show for `O=C(Nc1ccc(N2CCN(C(=O)c3cccs3)CC2)cc1)c1cccnc1`?
DT40 TDP1 CPT: inconclusive; ELG1 repair inh: inconclusive; Giardia kill: inactive; TDP1 block: inactive; TDP1 cell noCPT: inconclusive; IL-1B inflam inh: -52

How did Cc1ccc(NC(=O)N2CCCC2C(=O)NCC2CCCCC2)cc1 (stereo not given) do in these assays?
DT40 TDP1 CPT: inactive; ELG1 repair inh: inactive; Giardia kill: inactive; TDP1 cell noCPT: inconclusive; IL-1B inflam inh: inactive

How did CCCN1CNc2c(c(=O)[nH]c(=S)n2CCc2cccc(Cl)c2Cl)C1 do in these assays?
DT40 TDP1 CPT: inconclusive; Giardia kill: inactive; TDP1 block: inactive; TDP1 cell noCPT: 10µM

What do the screens show for `Cc1ccc(NC(=O)CCCc2ccccc2)nc1`?
DT40 TDP1 CPT: inactive; ELG1 repair inh: inconclusive; Giardia kill: inactive; TDP1 block: inactive; TDP1 cell noCPT: inactive; IL-1B inflam inh: inactive
